Where “and” joins values, the source holds several entries; their conditions need not be identical. Identical values can stand only once. Calls of active or inactive are those of the source. Cut-off read from the data, not from the text of the source: active = inhibition above about 80%; inactive = the rest.
test: growth inhibition of BT084 medulloblastoma cells, cell-based, ICGC_MB145, cisplatin and BGB IC40 combos (AID 1671461); details: drug combinations, cisplatin combination, at 5 µM, stronger effect = higher value;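 note: cells exposed to drugs for 96 hours; 0% = vehicle DMSO and 100% = high DMSO full killing control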

SMILES	inhibition
CCCCN(Cc1ccc(C(=O)NO)cc1)C(=O)Nc1ccccc1	71.8% and 68.9%
O=c1[nH]cnc2c1ncn2C1OC(CO)C(O)C1O (centres undefined)	-202% and -23.5%
Cc1cc(C=CC#N)cc(C)c1Nc1ccnc(Nc2ccc(C#N)cc2)n1	-4.4%
CC(Oc1cc(-c2cnn(C3CCNCC3)c2)cnc1N)c1c(Cl)ccc(F)c1Cl (centres undefined)	96.5%
O=C(O)c1cc2cccc([N+](=O)[O-])c2[nH]1	-2.07%
O=c1[nH]c(=O)n(C2CC(O)C(CO)O2)cc1I (centres undefined)	-44.5%

same assay, conditions: drug combinations, measured here: BGB IC40 combination 0.05 uM, at 0.05 µM, stronger effect = higher value

SMILES	inhibition
COc1ccccc1S(=O)(=O)Nc1ccc2c(c1)CN(C)C(=O)N2	-35.9%
Cc1cc(C#N)cc(C)c1Oc1nc(Nc2ccc(C#N)cc2)nc(N)c1Br	7.73%
Nc1ncn(C2OC(CO)C(O)C2O)c(=O)n1 (centres undefined)	30.7%
Cc1cc(C)c(Nc2ccnc(Nc3ccc(C#N)cc3)n2)c(C)c1	-32.7%
COc1ccc(CC(N)C(=O)NC2C(CO)OC(n3cnc4c(N(C)C)ncnc43)C2O)cc1 (centres undefined)	-4.12% and 46.7%
O=c1ccn(C2OC(CO)C(O)C2O)c(=O)[nH]1 (centres undefined)	39.8% and -13.1%
CC=C1NC(=O)C2CSSCCC=CC(CC(=O)NC(C(C)C)C(=O)N2)OC(=O)C(C(C)C)NC1=O (centres undefined)	99.6% and 96.6%
CN(C)CC(=O)Nc1ccc2[nH]c(=O)c3ccccc3c2c1	25% and 2.93% and -19.8%
CC1OC(n2cc(F)c(=O)[nH]c2=O)C(O)C1O (centres undefined)	-9.17%
Nc1ccn(C2OC(CO)C(O)C2(F)F)c(=O)n1 (centres undefined)	-18.1% and -16.5% and -27.6%
Cc1cn(C2CC(N=[N+]=[N-])C(CO)O2)c(=O)[nH]c1=O (centres undefined)	-13.5% and -22.4%
CC(C=CC(=O)NO)=CC(C)C(=O)c1ccc(N(C)C)cc1 (centres undefined)	36.8%
NC(=S)NN=Cc1ncccc1N	-31.2%
CC(C)(C#N)c1ccc(N2C(=O)OCc3cnc4ccc(-c5cnc6ccccc6c5)cc4c32)cc1	-35.6%
CC1CN(c2c(F)c(N)c3c(=O)c(C(=O)O)cn(C4CC4)c3c2F)CC(C)N1 (centres undefined)	2.3%
CCCCN(Cc1ccc(C(=O)NO)cc1)C(=O)Nc1ccccc1	-5.38% and 25.6%
O=c1[nH]cnc2c1ncn2C1OC(CO)C(O)C1O (centres undefined)	-22.8% and -31.6%
Cc1cc(C=CC#N)cc(C)c1Nc1ccnc(Nc2ccc(C#N)cc2)n1	-11.4%
CC(Oc1cc(-c2cnn(C3CCNCC3)c2)cnc1N)c1c(Cl)ccc(F)c1Cl (centres undefined)	-35.9%
O=C(O)c1cc2cccc([N+](=O)[O-])c2[nH]1	-9.88%
O=c1[nH]c(=O)n(C2CC(O)C(CO)O2)cc1I (centres undefined)	12.9%

same assay, conditions: drug combinations, single agent, at 5 µM, stronger effect = higher value

SMILES	inhibition
COc1ccccc1S(=O)(=O)Nc1ccc2c(c1)CN(C)C(=O)N2	28.1%
Cc1cc(C#N)cc(C)c1Oc1nc(Nc2ccc(C#N)cc2)nc(N)c1Br	-20.3%
Nc1ncn(C2OC(CO)C(O)C2O)c(=O)n1 (centres undefined)	8.5%
Cc1cc(C)c(Nc2ccnc(Nc3ccc(C#N)cc3)n2)c(C)c1	2.56%
COc1ccc(CC(N)C(=O)NC2C(CO)OC(n3cnc4c(N(C)C)ncnc43)C2O)cc1 (centres undefined)	105% and 104%
O=c1ccn(C2OC(CO)C(O)C2O)c(=O)[nH]1 (centres undefined)	-4.18% and -25.9%
CC=C1NC(=O)C2CSSCCC=CC(CC(=O)NC(C(C)C)C(=O)N2)OC(=O)C(C(C)C)NC1=O (centres undefined)	106% and 108%
CN(C)CC(=O)Nc1ccc2[nH]c(=O)c3ccccc3c2c1	-11.5% and -8.61% and -15%
CC1OC(n2cc(F)c(=O)[nH]c2=O)C(O)C1O (centres undefined)	-31.7%
Nc1ccn(C2OC(CO)C(O)C2(F)F)c(=O)n1 (centres undefined)	11.1% and 16.6% and 14.7%
Cc1cn(C2CC(N=[N+]=[N-])C(CO)O2)c(=O)[nH]c1=O (centres undefined)	-33.2% and -6.84%
CC(C=CC(=O)NO)=CC(C)C(=O)c1ccc(N(C)C)cc1 (centres undefined)	106%
NC(=S)NN=Cc1ncccc1N	-27%
CC(C)(C#N)c1ccc(N2C(=O)OCc3cnc4ccc(-c5cnc6ccccc6c5)cc4c32)cc1	4.04%
CC1CN(c2c(F)c(N)c3c(=O)c(C(=O)O)cn(C4CC4)c3c2F)CC(C)N1 (centres undefined)	-7.96%
CCCCN(Cc1ccc(C(=O)NO)cc1)C(=O)Nc1ccccc1	45.6% and 57.8%
O=c1[nH]cnc2c1ncn2C1OC(CO)C(O)C1O (centres undefined)	-16.1% and -9.19%
Cc1cc(C=CC#N)cc(C)c1Nc1ccnc(Nc2ccc(C#N)cc2)n1	-18.3%
CC(Oc1cc(-c2cnn(C3CCNCC3)c2)cnc1N)c1c(Cl)ccc(F)c1Cl (centres undefined)	55.8%
O=C(O)c1cc2cccc([N+](=O)[O-])c2[nH]1	-23.7%
O=c1[nH]c(=O)n(C2CC(O)C(CO)O2)cc1I (centres undefined)	-7.11%

test: growth inhibition of RCMB18 medulloblastoma cells, cell-based, cisplatin and BGB IC40 combos (AID 1671462); details: at 0.5 µM, stronger effect = higher value;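 note: cells exposed to compound for four days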

SMILES	inhibition
COc1ccccc1S(=O)(=O)Nc1ccc2c(c1)CN(C)C(=O)N2	-15.3% (inactive)
Cc1cc(C#N)cc(C)c1Oc1nc(Nc2ccc(C#N)cc2)nc(N)c1Br	-32.5% (inactive)
Nc1ncn(C2OC(CO)C(O)C2O)c(=O)n1 (centres undefined)	6.45% (inactive)
Cc1cc(C)c(Nc2ccnc(Nc3ccc(C#N)cc3)n2)c(C)c1	-10.9% (inactive)
COc1ccc(CC(N)C(=O)NC2C(CO)OC(n3cnc4c(N(C)C)ncnc43)C2O)cc1 (centres undefined)	33.4% (inactive) and 51.8% (inactive)
O=c1ccn(C2OC(CO)C(O)C2O)c(=O)[nH]1 (centres undefined)	11% (inactive) and -17.5% (inactive)
CC=C1NC(=O)C2CSSCCC=CC(CC(=O)NC(C(C)C)C(=O)N2)OC(=O)C(C(C)C)NC1=O (centres undefined)	90.4% (active) and 89.4% (active)
CN(C)CC(=O)Nc1ccc2[nH]c(=O)c3ccccc3c2c1	-10.8% (inactive) and -26% (inactive) and -30.1% (inactive)
CC1OC(n2cc(F)c(=O)[nH]c2=O)C(O)C1O (centres undefined)	-20.6% (inactive)
Nc1ccn(C2OC(CO)C(O)C2(F)F)c(=O)n1 (centres undefined)	5.91% (inactive) and 3.99% (inactive) and 14.1% (inactive)
Cc1cn(C2CC(N=[N+]=[N-])C(CO)O2)c(=O)[nH]c1=O (centres undefined)	-27.2% (inactive) and -6.41% (inactive)
CC(C=CC(=O)NO)=CC(C)C(=O)c1ccc(N(C)C)cc1 (centres undefined)	83.6% (active)
NC(=S)NN=Cc1ncccc1N	-9.8% (inactive)
CC(C)(C#N)c1ccc(N2C(=O)OCc3cnc4ccc(-c5cnc6ccccc6c5)cc4c32)cc1	-2.14% (inactive)
CC1CN(c2c(F)c(N)c3c(=O)c(C(=O)O)cn(C4CC4)c3c2F)CC(C)N1 (centres undefined)	-6.55% (inactive)
CCCCN(Cc1ccc(C(=O)NO)cc1)C(=O)Nc1ccccc1	12.4% (inactive) and 19.2% (inactive)
O=c1[nH]cnc2c1ncn2C1OC(CO)C(O)C1O (centres undefined)	-14.6% (inactive) and -17.6% (inactive)
Cc1cc(C=CC#N)cc(C)c1Nc1ccnc(Nc2ccc(C#N)cc2)n1	-10.6% (inactive)
CC(Oc1cc(-c2cnn(C3CCNCC3)c2)cnc1N)c1c(Cl)ccc(F)c1Cl (centres undefined)	16.2% (inactive)
O=C(O)c1cc2cccc([N+](=O)[O-])c2[nH]1	-11.6% (inactive)
O=c1[nH]c(=O)n(C2CC(O)C(CO)O2)cc1I (centres undefined)	-5.93% (inactive)

— PubChem BioAssay
